Screening data: PubChem, several laboratories
A selection: hits, their analogues and other compounds. The true share with any hit is near 11%.
WT yeast gro inh – growth inhibition of WT yeast, mitochondrial fusion screen; mitochondrial fusion phenotypic screen, WT strain; inhibition, % at 10 µM; hit rate 2.1% among 190,000; AID 1362; in the data active means inhibition above about 58%; tested in S. cerevisiae
Autophagy mod – autophagy modulation, high-content screen; MEF GFP-LC3 puncta imaging; test concentration mostly 10 µM; calls only at 10 µM (by protocol); hit rate 0.98% among 190,000; AID 463193;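 active means percentage of spot-positive cells more than 3 SD above its plate mean, without a fluorescence outlier flag or 80% toxicity; inconclusive means no clear call, values can overlap the other calls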;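 further: spot-positive cell cutoff set from DMSO-treated cells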
L major viab – Leishmania major promastigote growth inhibition | Leishmania major promastigotes, resazurin fluorescence viability | inhibition, % at 10 µM | hit rate 9% among 200,000; in the data active means inhibition above about 50%;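 further: promastigotes grown with compound for 44 hours at 28 °C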
Insulin prom inh – TRM-6 insulin promoter activity inhibition | TRM-6 cells (human fetal islet line), insulin promoter-eGFP reporter, imaging; reporter expression induced with tamoxifen | inhibition, % at 2 µM | hit rate 0.9% among 130,000 | AID 1273;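 active means inhibition above the mean plus 3 SD, with well images judged a real hit on visual review, cut at about 60% in these data, passing the limit was not always enough; inconclusive means inhibition over the cutoff but images rejected on review; inactive means inhibition not above the cutoff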
Insulin prom up – MIN6 insulin promoter up-regulation; MIN6 insulin promoter-GFP reporter, high-content imaging; stronger effect = higher value; z-score at 5 µM; hit rate 0.3% among 190,000;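 active means z-score above 3 at 5 µM with at least 500 cells counted in the well; inconclusive means wells under 500 cells, flagged as cytotoxic or low count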
* = called active by the depositor; i = inactive; u = inconclusive; x = not tested or not shown; + = active, no number.

SMILES	WT yeast gro inh	Autophagy mod	L major viab	Insulin prom inh	Insulin prom up
O=C(NC(=S)Nc1ccc(N2CCN(C(=O)c3ccccc3)CC2)cc1)c1cccs1	33	i	92*	x	-1.6
CCOc1ccc(C(=O)Nc2cccc3ncccc23)cc1Br	6	i	10	x	0.6
S=C(NCc1ccccc1)Nc1ccc2cn[nH]c2c1	x	x	x	x	0.15
N#C/C(=C\c1cn(-c2ccccc2)nc1-c1ccccc1)S(=O)(=O)c1ccccc1	-11	i	5	x	-0.45
O=S(=O)(Nc1nc2ccccc2nc1NCc1ccco1)c1ccc(F)cc1	x	x	x	x	-0.04
O=C(COc1ccc(Br)cc1)N/N=C1\SCC(=O)N1c1ccc(F)cc1	0	i	-7	93*	0.1
Cc1cc(C)c2[nH]c(=O)c(CN(Cc3cccs3)C(=S)NCC3CCCO3)cc2c1 (stereo unspecified)	39	i	53*	8	-1.3
COc1cc(Cl)c(S(=O)(=O)NCc2ccccn2)cc1Cl	10	i	-5	22	0
C/C(=N/NC(=O)c1ccoc1C)C12CC3CC(CC(C3)C1)C2	14	i	3	-13	-0.13
N#Cc1ccc(C(=O)Nc2cccc3ncccc23)c(F)c1	-9	i	-7	u	0.86
COC(=O)c1cc2occc2n1Cc1ccc(Cl)cc1	35	i	56*	3	0.9
CCCCCCCCNC(=O)c1cccnc1SCC(=O)Nc1ccccc1OC	19	i	82*	-31	0.53
Cc1ccc(C(=O)Nc2ccccc2C(=O)N2CCCC2)cc1[N+](=O)[O-]	-8	i	58*	-46	-0.65
Cc1ccc(S(=O)(=O)Nc2cc(=O)[nH]c3c2CCC3)cc1	x	x	x	x	-0.12
CCCSc1ccc(C(=O)Nc2ccc(Cl)cc2)cn1	2	i	-3	x	-0.38
N#CC1=C(N)NC(SCc2ccccc2)=C(C#N)C12CCCCC2	13	i	99*	x	-0.49
Cc1ccc(/C=C/C(=O)N2CCN(S(=O)(=O)/C=C/c3ccccc3)CC2)o1	x	x	x	x	-0.06
Cc1csc(NC(=O)[C@@H]2CCCN2C(=O)c2cccs2)n1	1	i	-4	-11	0.31
O=C1CN(c2nc3nonc3nc2N2CCCCC2)CCN1	-19	i	-8	x	-0.39
COc1ccc(S(=O)(=O)NC(C)CCc2ccccc2)cc1 (stereo unspecified)	5	i	4	x	-0.14
CCCCCCc1cc2cc(C(N)=O)c(=N)oc2cc1O	82*	i	45	12	1.1
CCOCCCNC(=O)C(c1ccc(C)cc1)N(Cc1cccs1)C(=O)CNC(C)=O (stereo unspecified)	-14	i	4	11	-0.1
Cc1cccc(N2CCN(S(=O)(=O)c3ccc(S(=O)(=O)N4CCCC4)cc3)CC2)c1C	-5	i	-5	7	0.14
Cc1ccc(C(=O)N2CCN(c3ccc([N+](=O)[O-])cc3-n3cccc3)CC2)cc1	x	x	x	x	-1.3
COc1ccccc1NC(=O)C(C)N1CCN(C/C=C/c2ccccc2)CC1 (stereo unspecified)	11	i	84*	42	-1.2
SMILES	WT yeast gro inh	Autophagy mod	L major viab	Insulin prom inh	Insulin prom up
CCCCCNC(=O)C1CC=CCC1C(=O)O (stereo unspecified)	-4	i	-10	19	x
Brc1ccc(OCc2ccccc2)c(CNCC2CCCO2)c1 (stereo unspecified)	17	i	39	x	-0.91
CC(NC(=O)c1ccccc1NC(=O)CSc1nnnn1C)c1ccccc1 (stereo unspecified)	8	i	0	22	-0.47
CC1(C)CC(=O)c2c(O)cc(OCc3ccc([N+](=O)[O-])cc3)cc2O1	83*	i	-6	53	-1.6
CC(C)CNC(=O)c1ccccc1NC(=O)/C=C/c1cccc([N+](=O)[O-])c1	8	i	53*	-19	0.13
O=C(Cn1c(=O)oc2cc(S(=O)(=O)N3CCCC3)ccc21)Nc1ccc(C(F)(F)F)cc1	-2	i	52*	x	0.13
CC(C)c1ccccc1-n1c(SCC(=O)N2CCc3ccccc3C2)nc2ccccc2c1=O	14	i	42	10	u
COc1ccc(O)c(N)c1	-12	i	98*	x	0.32
CCN(CC)S(=O)(=O)c1cccc(C(=O)OCC(=O)NC(C)c2ccccc2)c1 (stereo unspecified)	5	i	2	x	-0.32
CCOc1cc(CNCCCN2CCOCC2)ccc1OCC(=O)Nc1cccc2ccccc12	-8	i	100*	x	0.13
CCn1nnnc1SCC(=O)Nc1nc2ccc(OC)cc2s1	9	i	86*	-12	0.44
COc1ccccc1N1CCN(C(CNS(=O)(=O)c2cccs2)c2cccnc2)CC1 (stereo unspecified)	-7	i	83*	x	0.9
Cc1ccn2c(NC(C)(C)C)c(-c3cccs3)nc2c1	25	i	26	x	-0.35
CCN(CC)S(=O)(=O)c1ccc(/C=C/C(=O)Nc2ccc(F)cc2F)cc1	-6	i	56*	x	-0.6
Cc1cc(N2CCCC2)nc2ccc(NC(=S)NCCCN3CCC(C)CC3)cc12	-8	i	100*	18	-1.1
O=C(COC(=O)CCS(=O)(=O)c1ccc(Cl)cc1)NCCc1ccccc1	-9	i	-6	x	0.48
CC(=O)Oc1c(C)cc(Cl)cc1C(=O)Nc1ccc([N+](=O)[O-])cc1Cl	85*	i	8	33	u
C=CCNC(=O)COC(=O)c1ccc(Cl)c(S(=O)(=O)N(Cc2ccccc2)c2ccccc2)c1	11	i	-8	x	1.5
O=C1C2CSCN2C(=O)CN1CCCN1CCN(C(c2ccccc2)c2ccccc2)CC1 (stereo unspecified)	4	i	10	-17	0.53
Cc1c(C(=O)NN2CCOCC2)oc2c1ccc1ccccc12	11	i	19	-22	-1.4
O=C(NC1CC1)C1=C[C@@H](C2CCCCC2)C[C@@H](OCc2ccc(CO)cc2)O1	-25	i	98*	x	-0.36
O=C(CCl)Nc1cc(S(=O)(=O)N2CCCCCC2)ccc1Cl	-7	i	99*	-17	0.39
CCOC(=O)C(=NCCCN(C)C)NNc1cc(C(F)(F)F)ccc1Cl	18	i	14	-71	0.63
C/C(=N\NC(=O)c1ccc(COc2ccccc2)cc1)c1ccncc1	-6	i	-2	x	-0.81
COc1ccc(C(CCNCc2ccccc2)c2ccc(F)cc2)cc1 (stereo unspecified)	60*	i	99*	x	-0.75
SMILES	WT yeast gro inh	Autophagy mod	L major viab	Insulin prom inh	Insulin prom up
Cc1ccc(-c2nnc(SCC(=O)N3CCOCC3)nc2-c2ccc(C)cc2)cc1	74*	i	98*	-24	0.36
COCc1[nH]nc2c1C(c1sccc1C)C(C#N)=C(N)O2 (stereo unspecified)	-36	i	72*	x	0.08
CCOC(=O)c1[nH]c(C)c(C(=O)Nc2cc(OC)ccc2OC)c1C	5	i	19	-252	0.14
CCCCc1ccc(NC(=O)C(=O)NCCN2CCN(Cc3ccc([N+](=O)[O-])cc3)CC2)cc1	18	i	11	x	-1.7
CN(C)CCCOc1ccc2c(c1)Sc1ccccc1CC2=O	0	i	100*	19	0.08
O=C1Cc2ccccc2Sc2c(OCCN3CCCCC3)cccc21	27	i	100*	-18	-0.05
